# Test results taken from PubChem BioAssay (Tox21).
# Inconclusive results are not listed. The source made the active and inactive calls. The call rests on the fitted dose curve; in most records, active means well fitted cell-killing curve with a large enough effect in the repeat runs; inconclusive means weak or mixed curves, or effect the other way; inactive means no such curve, though single readings can be large or run the other way.
# Test: qHTS assay to identify small molecule agonists of the vitamin D receptor (VDR) signaling pathway - cell viability counter screen (AID 743224); further: nearly all actives have a fitted effect of over 50% in size
# Details: VDR-bla HEK293T viability, CellTiter-Glo luminescence, 16 h; series mostly up to 62.6 µM; activity change, negative = cytotoxicity: at the top concentration
# Source text: U.S. Tox21 Program National Center for Advancing Translational Sciences [NCATS] NIH Chemical Genomics Center [NCGC] U.S. Environmental Protection Agency [EPA] National Institutes of Environmental Health Sciences [NIEHS] National Toxicology Program [NTP] U.S. Food and Drug Administration [FDA] Tox21 Assay Overview: The vitamin D receptor (VDR), a member of nuclear hormone receptor superfamily, plays a critical role in calcium homeostasis and bone metabolism. It is also involved in cell differentiation and growth, and thrombogenicity. […] The cytotoxicity of the Tox21 compound library against the VDR-bla cell line was tested in parallel by measuring the cell viability using CellTiter-Glo assay (Promega, Madison, WI) in the same wells.
# Tox21 Assay Protocol Summary: VDR-bla cells were dispensed at 2,000 cells/6 uL/well into black wall/clear-bottom 1536-well plates using a Multidrop Combi (Thermo Fisher Scientific, Waltham, MA) dispenser. After the assay plates were incubated at a 37C and 5% CO2 for 4 h, 23 nL of compounds dissolved in DMSO, positive controls or DMSO only was transferred to the assay plate by a Pintool station (Kalypsys, San Diego, CA). The plates were incubated at 37C and 5% CO2 for 16 h. After 1 uL of LiveBLAzerTM B/G FRET substrate was added using a Bioraptr Flying Reagent Dispenser (FRD) workstation (Beckman Coulter, Indianapolis, IN, USA), the plates were incubated at room temperature for 2 h, and fluorescence intensity was measured by an Envision plate reader (PerkinElmer, Shelton, CT). For cell viability readout that measures cytotoxicity, 3 ul/well of CellTiter-Glo reagent was added into the assay plates using a FRD. After 30 min incubation at room temperature, the luminescence intensity in the plates was measured using a ViewLux (PerkinElmer) plate reader.
# On the % scale 0 is the no-effect control and ±100 the full control effect.
row,SMILES,"activity change, negative = cytotoxicity"
1,CCCCC1CCC(O)CC1 (stereo not given),-9.87% (inactive)
2,c1ccc(B(c2ccccc2)c2ccccc2)cc1,-7.46% (inactive)
3,COC(=O)c1cccc(Cl)c1,-0.604% (inactive)
4,CC(=O)OCC(=O)Nc1cc(C#N)cc(NC(=O)COC(C)=O)c1Cl,-0.0287% (inactive)
5,O=S(=O)(O)c1ccc2c(N=Nc3ccc(S(=O)(=O)O)c4ccccc34)c(O)c(S(=O)(=O)O)cc2c1,-0.166% [at 5.95 µM] (inactive)
6,C=C(C)c1cccc(C(C)(C)N=C=O)c1,4.07% (inactive)
7,COc1nc(N)nc2nc[nH]c12,1.04% (inactive)
8,Cn1c(=O)c2[nH]c(Br)nc2n(C)c1=O,-9.2% (inactive)
9,CCCc1ccc(O)cc1,-14.3% (inactive)
10,CC/C(C)=N\O[Si](C)(O/N=C(\C)CC)O/N=C(\C)CC,7.49% [at 81.1 µM] (inactive)
11,ONc1ccccc1,9.67% [at 81.1 µM] (inactive)
12,CC1=C(O)C(=O)C(C)O1 (stereo not given),7.46% [at 81.1 µM] (inactive)
13,CC(C)NC(=O)c1ccc(C=O)cc1,14.4% (inactive)
14,C=CC(=O)CCCCC,0.265% [at 81.1 µM] (inactive)
15,CC(C)[C@H]1CC[C@H](C)C[C@@H]1O,21.8% [at 81.1 µM] (inactive)
16,OC1OCCOC1O (stereo not given),14.1% (inactive)
17,O=C=NCC1CCCC(CN=C=O)C1 (stereo not given),2% (inactive)
18,CC(C)(C)NC[C@H](O)COc1cccc2c1CCCC2=O,2.54% (inactive)
19,CO/N=C(/C(=O)N[C@@H]1C(=O)N2C(C(=O)[O-])=C(C[n+]3ccn4ncccc43)CS[C@H]12)c1nsc(N)n1,-11% (inactive)
20,CO[Si](CCCn1c(=O)n(CCC[Si](OC)(OC)OC)c(=O)n(CCC[Si](OC)(OC)OC)c1=O)(OC)OC,-5.13% (inactive)

row,SMILES,"activity change, negative = cytotoxicity"
1,C=CCOC(=O)CCCCCC,9.33% (inactive)
2,CC1CC(=O)CC(C)(C)C1 (stereo not given),5.06% (inactive)
3,N[C@@H](Cc1ccc(O)cc1)C(=O)O,18.1% [at 13.2 µM] (inactive)
4,CC(C)OC(=O)CCC(=O)OC(C)C,-22.8% (inactive)
5,CC(C)C1OCCN1CCOC(=O)NCCCCCCNC(=O)OCCN1CCOC1C(C)C (stereo not given),9.9% (inactive)
6,COS(=O)(=O)O,16.5% (inactive)
7,COc1ccc(CCO)cc1,10.6% (inactive)
8,CC(N)CCCC(C)(C)O (stereo not given),-13.3% (inactive)
9,CCCC(=O)Nc1ccc(OCC(O)CNC(C)C)c(C(C)=O)c1 (stereo not given),10.6% (inactive)
10,C/C=C(\C)C(=O)OCCc1ccccc1,-14.9% (inactive)
11,COc1cc2c(cc1OC)CN(C(=O)[C@H](C)N[C@@H](CCc1ccccc1)C(=O)O)[C@H](C(=O)O)C2,0.0819% (inactive)
12,COc1cc(OC)nc(O[C@H](C(=O)O)C(OC)(c2ccccc2)c2ccccc2)n1,2.7% (inactive)
13,CC(=O)Nc1ccc(OC(=O)c2ccccc2OC(C)=O)cc1,18.4% (inactive)
14,CC(=O)O[C@H]1C[C@@H]2CC[C@@]1(C)C2(C)C,-22.1% (inactive)
15,CO[C@@]1(NC(=O)Cc2cccs2)C(=O)N2C(C(=O)O)=C(COC(N)=O)CS[C@@H]21,-8.96% (inactive)
16,CC(CO)(CO)CO,7.54% [at 81.1 µM] (inactive)
17,O=Cc1ccccc1Cl,1.83% (inactive)
18,CC(C)C[C@@H]1[C@H](c2ccccc2)OC(=O)N1CCCN1CCCCCC1,-23.7% (inactive)
19,OCC1CCC(CO)CC1 (stereo not given),6.19% [at 81.1 µM] (inactive)
20,CC(C)CO,14.3% [at 81.1 µM] (inactive)
